ChEMBL document CHEMBL1961873, “Compounds: GSK PKIS; Assays: Nanosyn kinase panel” (2012)

Assays:
[1] = target: Serine/threonine-protein kinase pim-2 (Homo sapiens) (UniProt Q9P1W9); conditions: at 1 µM;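 also: each value is a mean of the inhibition measurements against the kinase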
[2] = target: Serine/threonine-protein kinase pim-3 (Homo sapiens) (UniProt Q86V86); conditions: at 0.1 µM
[3] = target: Serine/threonine-protein kinase pim-3 (Homo sapiens) (UniProt Q86V86); conditions: at 1 µM
[4] = target: T1, MAP kinase-activated protein kinase 5 (Homo sapiens) (UniProt Q8IW41); conditions: at 0.1 µM
T1 sequence (whole entry): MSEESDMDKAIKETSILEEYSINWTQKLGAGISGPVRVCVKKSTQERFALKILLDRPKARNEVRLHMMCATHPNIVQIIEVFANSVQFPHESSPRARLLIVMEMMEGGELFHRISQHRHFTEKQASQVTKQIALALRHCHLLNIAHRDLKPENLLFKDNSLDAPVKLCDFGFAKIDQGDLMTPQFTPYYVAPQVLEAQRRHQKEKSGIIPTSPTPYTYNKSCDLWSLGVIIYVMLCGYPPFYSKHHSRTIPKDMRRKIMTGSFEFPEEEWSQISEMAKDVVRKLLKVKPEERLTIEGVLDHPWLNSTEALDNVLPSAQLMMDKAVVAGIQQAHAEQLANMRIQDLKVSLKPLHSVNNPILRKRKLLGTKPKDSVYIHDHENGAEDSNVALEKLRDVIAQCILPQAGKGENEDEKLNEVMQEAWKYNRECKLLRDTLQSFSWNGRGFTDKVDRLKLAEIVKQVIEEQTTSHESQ

[5] = target: T1, MAP kinase-activated protein kinase 5 (Homo sapiens); conditions: at 1 µM
[6] = target: Serine/threonine-protein kinase SIK1 (Homo sapiens) (UniProt P57059); conditions: at 0.1 µM
Chain of Serine/threonine-protein kinase SIK1 (Homo sapiens) (P57059 whole entry): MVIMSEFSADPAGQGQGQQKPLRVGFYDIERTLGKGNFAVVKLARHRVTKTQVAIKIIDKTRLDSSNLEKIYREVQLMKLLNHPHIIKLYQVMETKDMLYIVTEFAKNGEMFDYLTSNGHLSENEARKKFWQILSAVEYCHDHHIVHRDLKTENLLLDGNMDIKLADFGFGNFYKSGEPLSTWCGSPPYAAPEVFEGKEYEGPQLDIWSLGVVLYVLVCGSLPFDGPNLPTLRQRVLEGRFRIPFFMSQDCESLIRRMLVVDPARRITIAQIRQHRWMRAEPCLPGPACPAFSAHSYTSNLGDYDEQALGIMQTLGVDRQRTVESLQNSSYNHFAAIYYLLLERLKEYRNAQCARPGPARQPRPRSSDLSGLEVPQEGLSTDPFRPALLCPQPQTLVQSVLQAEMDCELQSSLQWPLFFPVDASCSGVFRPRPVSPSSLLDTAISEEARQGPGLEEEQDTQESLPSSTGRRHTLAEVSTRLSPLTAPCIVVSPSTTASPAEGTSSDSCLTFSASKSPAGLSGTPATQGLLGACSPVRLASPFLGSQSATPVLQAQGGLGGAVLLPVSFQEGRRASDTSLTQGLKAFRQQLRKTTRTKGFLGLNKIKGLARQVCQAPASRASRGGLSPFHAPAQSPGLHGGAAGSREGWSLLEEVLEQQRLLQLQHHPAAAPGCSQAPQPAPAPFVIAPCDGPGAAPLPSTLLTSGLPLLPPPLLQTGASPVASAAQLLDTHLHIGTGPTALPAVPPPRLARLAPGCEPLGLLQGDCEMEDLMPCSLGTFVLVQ

[7] = target: Serine/threonine-protein kinase SIK1 (Homo sapiens) (UniProt P57059); conditions: at 1 µM
[8] = target: Serine/threonine-protein kinase SIK2 (Homo sapiens) (UniProt Q9H0K1); conditions: at 0.1 µM
Chain of Serine/threonine-protein kinase SIK2 (Homo sapiens) (Q9H0K1 whole entry, looked up): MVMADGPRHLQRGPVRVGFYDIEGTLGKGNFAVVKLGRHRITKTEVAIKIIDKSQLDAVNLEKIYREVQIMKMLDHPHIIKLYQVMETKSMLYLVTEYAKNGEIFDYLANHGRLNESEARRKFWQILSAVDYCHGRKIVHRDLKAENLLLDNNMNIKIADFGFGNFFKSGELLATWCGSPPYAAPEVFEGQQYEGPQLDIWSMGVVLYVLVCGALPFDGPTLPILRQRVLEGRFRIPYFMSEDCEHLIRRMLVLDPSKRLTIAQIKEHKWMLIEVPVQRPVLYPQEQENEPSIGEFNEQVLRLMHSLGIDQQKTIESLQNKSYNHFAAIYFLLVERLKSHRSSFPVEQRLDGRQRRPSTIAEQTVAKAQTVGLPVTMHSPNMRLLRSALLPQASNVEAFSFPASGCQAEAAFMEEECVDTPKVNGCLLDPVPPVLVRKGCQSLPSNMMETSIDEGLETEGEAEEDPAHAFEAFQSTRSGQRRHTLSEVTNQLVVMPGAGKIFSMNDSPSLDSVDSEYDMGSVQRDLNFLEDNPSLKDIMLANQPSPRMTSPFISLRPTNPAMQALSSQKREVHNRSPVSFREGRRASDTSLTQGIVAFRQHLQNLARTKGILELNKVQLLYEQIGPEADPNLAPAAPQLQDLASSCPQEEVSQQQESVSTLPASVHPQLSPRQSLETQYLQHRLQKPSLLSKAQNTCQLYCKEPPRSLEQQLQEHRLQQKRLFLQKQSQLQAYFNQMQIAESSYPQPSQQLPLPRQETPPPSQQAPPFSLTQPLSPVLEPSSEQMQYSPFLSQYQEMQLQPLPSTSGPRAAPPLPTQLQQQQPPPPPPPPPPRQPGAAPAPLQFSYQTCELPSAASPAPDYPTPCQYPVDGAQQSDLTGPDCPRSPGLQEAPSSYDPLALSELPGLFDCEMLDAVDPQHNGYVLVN

[9] = target: Serine/threonine-protein kinase SIK2 (Homo sapiens) (UniProt Q9H0K1); conditions: at 1 µM
[10] = target: T2, Serine/threonine-protein kinase TBK1 (Homo sapiens) (UniProt Q9UHD2); conditions: at 0.1 µM
T2 sequence (whole entry): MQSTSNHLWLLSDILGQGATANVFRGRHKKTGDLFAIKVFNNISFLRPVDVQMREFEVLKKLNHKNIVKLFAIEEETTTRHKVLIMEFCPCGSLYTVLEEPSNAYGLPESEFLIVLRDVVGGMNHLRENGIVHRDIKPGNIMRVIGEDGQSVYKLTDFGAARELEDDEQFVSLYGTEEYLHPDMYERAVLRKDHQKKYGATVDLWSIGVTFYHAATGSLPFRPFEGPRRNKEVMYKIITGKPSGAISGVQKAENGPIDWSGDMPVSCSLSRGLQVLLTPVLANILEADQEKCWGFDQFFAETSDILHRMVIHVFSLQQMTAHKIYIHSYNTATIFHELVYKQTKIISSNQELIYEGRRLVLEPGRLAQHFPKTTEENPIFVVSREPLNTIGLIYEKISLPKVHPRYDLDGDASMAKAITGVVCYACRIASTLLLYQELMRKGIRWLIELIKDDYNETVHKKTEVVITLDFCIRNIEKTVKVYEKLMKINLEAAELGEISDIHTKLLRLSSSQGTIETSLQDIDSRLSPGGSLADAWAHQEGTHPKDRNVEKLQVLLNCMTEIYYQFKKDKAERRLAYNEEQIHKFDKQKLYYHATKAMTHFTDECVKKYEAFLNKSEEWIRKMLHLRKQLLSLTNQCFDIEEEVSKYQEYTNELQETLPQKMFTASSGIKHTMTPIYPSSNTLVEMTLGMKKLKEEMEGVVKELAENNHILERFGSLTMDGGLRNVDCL

[11] = target: T2, Serine/threonine-protein kinase TBK1 (Homo sapiens); conditions: at 1 µM
[12] = target: T3, Testis-specific serine/threonine-protein kinase 1 (Homo sapiens) (UniProt Q9BXA7); conditions: at 0.1 µM
T3 sequence (whole entry): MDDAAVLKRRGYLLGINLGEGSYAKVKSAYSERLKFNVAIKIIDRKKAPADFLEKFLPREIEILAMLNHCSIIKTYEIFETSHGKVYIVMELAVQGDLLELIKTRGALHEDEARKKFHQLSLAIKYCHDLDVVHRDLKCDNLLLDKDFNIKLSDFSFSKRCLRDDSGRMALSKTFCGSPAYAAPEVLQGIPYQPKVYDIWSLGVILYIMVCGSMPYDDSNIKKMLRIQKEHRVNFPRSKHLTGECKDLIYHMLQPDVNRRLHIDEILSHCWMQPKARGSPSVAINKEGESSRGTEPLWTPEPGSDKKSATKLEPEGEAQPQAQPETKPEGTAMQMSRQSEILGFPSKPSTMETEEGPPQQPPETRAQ

[13] = target: T3, Testis-specific serine/threonine-protein kinase 1 (Homo sapiens); conditions: at 1 µM
[14] = target: T4, Testis-specific serine/threonine-protein kinase 2 (Homo sapiens) (UniProt Q96PF2); conditions: at 0.1 µM
T4 sequence (whole entry): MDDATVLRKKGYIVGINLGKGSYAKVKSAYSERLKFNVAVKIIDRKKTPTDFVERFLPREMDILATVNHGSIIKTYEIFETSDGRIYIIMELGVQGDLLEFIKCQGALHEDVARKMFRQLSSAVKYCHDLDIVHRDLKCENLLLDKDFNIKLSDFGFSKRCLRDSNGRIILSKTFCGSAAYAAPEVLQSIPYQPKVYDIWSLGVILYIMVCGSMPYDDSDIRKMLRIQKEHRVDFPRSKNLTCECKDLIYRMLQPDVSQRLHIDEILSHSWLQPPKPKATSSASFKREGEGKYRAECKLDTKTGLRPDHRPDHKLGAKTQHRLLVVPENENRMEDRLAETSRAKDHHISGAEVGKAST

[15] = target: T4, Testis-specific serine/threonine-protein kinase 2 (Homo sapiens); conditions: at 1 µM
[16] = target: Casein kinase I isoform alpha (Homo sapiens) (UniProt P48729); conditions: at 0.1 µM
Chain of Casein kinase I isoform alpha (Homo sapiens) (P48729 2-337 limits assumed): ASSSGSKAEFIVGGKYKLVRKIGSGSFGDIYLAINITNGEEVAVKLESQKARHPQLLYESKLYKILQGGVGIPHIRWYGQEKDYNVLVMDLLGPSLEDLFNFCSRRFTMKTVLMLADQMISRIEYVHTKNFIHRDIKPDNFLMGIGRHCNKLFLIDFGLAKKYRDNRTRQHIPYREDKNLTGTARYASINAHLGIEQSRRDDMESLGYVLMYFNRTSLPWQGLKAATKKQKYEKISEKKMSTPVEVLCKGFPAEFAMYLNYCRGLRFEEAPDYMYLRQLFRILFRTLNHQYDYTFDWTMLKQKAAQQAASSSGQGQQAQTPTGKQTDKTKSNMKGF

[17] = target: Casein kinase I isoform alpha (Homo sapiens) (UniProt P48729); conditions: at 1 µM
[18] = target: Casein kinase I isoform gamma-1 (Homo sapiens) (UniProt Q9HCP0); conditions: at 0.1 µM
Chain of Casein kinase I isoform gamma-1 (Homo sapiens) (Q9HCP0 whole entry, looked up, canonical isoform): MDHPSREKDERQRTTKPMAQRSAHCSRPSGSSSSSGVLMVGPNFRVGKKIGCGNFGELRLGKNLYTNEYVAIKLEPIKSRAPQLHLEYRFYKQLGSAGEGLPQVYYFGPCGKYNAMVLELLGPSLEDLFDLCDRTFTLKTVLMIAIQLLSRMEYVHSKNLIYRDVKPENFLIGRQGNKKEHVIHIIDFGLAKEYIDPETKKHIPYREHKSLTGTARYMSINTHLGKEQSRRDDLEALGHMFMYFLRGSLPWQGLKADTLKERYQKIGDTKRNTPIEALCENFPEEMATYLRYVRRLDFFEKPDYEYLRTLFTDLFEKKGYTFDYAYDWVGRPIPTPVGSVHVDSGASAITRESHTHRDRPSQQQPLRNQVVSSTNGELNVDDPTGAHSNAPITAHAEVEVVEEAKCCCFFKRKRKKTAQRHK

[19] = target: Casein kinase I isoform gamma-1 (Homo sapiens) (UniProt Q9HCP0); conditions: at 1 µM
[20] = target: Casein kinase I isoform gamma-2 (Homo sapiens) (UniProt P78368); conditions: at 0.1 µM;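 also: values are mean inhibition figures reported as part of the GSK PKIS dataset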
Chain of Casein kinase I isoform gamma-2 (Homo sapiens) (P78368 whole entry, looked up, canonical isoform): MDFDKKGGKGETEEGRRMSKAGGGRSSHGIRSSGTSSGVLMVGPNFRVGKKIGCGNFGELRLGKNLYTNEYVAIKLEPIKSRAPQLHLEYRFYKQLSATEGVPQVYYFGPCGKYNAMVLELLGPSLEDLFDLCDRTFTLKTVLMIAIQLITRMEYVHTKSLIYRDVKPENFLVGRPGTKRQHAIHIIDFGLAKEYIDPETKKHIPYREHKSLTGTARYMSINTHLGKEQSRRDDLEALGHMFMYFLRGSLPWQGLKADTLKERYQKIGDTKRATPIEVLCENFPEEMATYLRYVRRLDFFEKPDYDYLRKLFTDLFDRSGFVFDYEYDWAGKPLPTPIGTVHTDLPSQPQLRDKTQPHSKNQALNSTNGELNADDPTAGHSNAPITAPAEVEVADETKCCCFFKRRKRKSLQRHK

Chain of Serine/threonine-protein kinase pim-2 (Homo sapiens) (Q9P1W9 whole entry, looked up): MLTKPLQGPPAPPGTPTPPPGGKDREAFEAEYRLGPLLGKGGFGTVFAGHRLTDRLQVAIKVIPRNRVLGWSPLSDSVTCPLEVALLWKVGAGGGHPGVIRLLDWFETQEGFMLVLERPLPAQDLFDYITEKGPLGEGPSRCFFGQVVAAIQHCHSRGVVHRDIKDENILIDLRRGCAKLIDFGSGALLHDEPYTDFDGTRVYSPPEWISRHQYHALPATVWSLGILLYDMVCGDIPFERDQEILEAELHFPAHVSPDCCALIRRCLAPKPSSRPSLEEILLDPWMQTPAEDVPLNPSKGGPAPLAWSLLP

SMILES | inhibition [1] | inhibition [2] | inhibition [3] | inhibition [4] | inhibition [5] | inhibition [6] | inhibition [7] | inhibition [8] | inhibition [9] | inhibition [10] | inhibition [11] | inhibition [12] | inhibition [13] | inhibition [14] | inhibition [15] | inhibition [16] | inhibition [17] | inhibition [18] | inhibition [19] | inhibition [20]
Nc1nc(-c2cccc(Cl)c2)c(-c2ccc3ncccc3n2)s1 | 0.44% | 1.25% | 4.87% | 2.21% | 4.45% | 3.24% | 9.29% | 4.96% | 14.6% | 3.03% | 4.37% | 7.29% | 12.9% | 3.52% | 6.73% | 1.48% | 5.89% | 5.14% | 16.6% | 4.46%
CNC(=O)c1cc(-c2ccc(F)cc2)cc(-c2ccc(S(=O)(=O)N3CCCC3)cc2)c1N | 0.43% | -1.52% | -0.11% | 0.53% | 0.97% | 6.18% | 6.6% | 3.18% | 5.07% | 0.38% | 1.13% | 2.57% | 3.21% | 1.51% | 1.66% | 2.27% | 3.11% | 2.3% | 2.21% | 2.4%
COC(=O)Nc1nc2ccc(Oc3ccc(NC(=O)Nc4cccc(Cl)c4)cc3)cc2[nH]1 | -1.04% | -0.85% | -1.87% | 0.18% | -0.5% | 1.1% | 4.14% | 0.4% | 1.86% | 1.34% | -2.2% | 2.29% | 0.67% | -0.06% | -0.21% | 0.11% | 0.94% | 0.68% | 1.34% | 0.75%
Nc1ncc(-c2cccc(S(N)(=O)=O)c2)c2scc(-c3ccc(F)c(Cl)c3)c12 | 0.78% | 1.11% | 0.91% | 1.73% | 1.77% | 20.4% | 61% | 9.17% | 28.8% | 3.75% | 3.47% | 3.24% | 4.96% | 2.48% | 2.51% | 6.19% | 36.5% | 2.96% | 4.15% | 2.73%
c1cc(-c2cnn3nc(N4CCOCC4)ccc23)nc(NC2CC2)n1 | 0.92% | -0.59% | 4.8% | 1.08% | 0.41% | 7.04% | 5.66% | 6.34% | 7.7% | 3.02% | 6.36% | 2.66% | 5.12% | 0.16% | -3.76% | 5.43% | 15.8% | 3.42% | 8.05% | 3.35%
O=C(Nc1n[nH]c2cc(-c3ccc(F)cc3)ccc12)C1CC1 | 1.49% | 0.08% | 0.99% | 1.06% | 5.12% | 4.89% | 6.8% | 5.76% | 7.9% | 2.6% | 5.39% | 3.31% | 2.06% | 2.29% | 0.97% | 2.37% | 7.14% | 2.86% | 3.21% | 2.45%
COc1cc2c(cc1Nc1nc(Nc3ccsc3C(N)=O)c3cc[nH]c3n1)N(C(=O)CN(C)C)CCC2(C)C | 11.9% | 18.4% | 68.1% | 1.65% | 3.7% | 2.02% | 7.92% | 7.71% | 7.78% | 11.3% | 50.7% | 94.6% | 96.3% | 87.4% | 94.6% | 4.27% | 14.9% | 6.43% | 21.1% | 3.76%
CCCN1CCC(c2ccc(Nc3nc(Nc4cc(F)ccc4C(N)=O)c4cc[nH]c4n3)c(OC)c2)CC1 | 13.3% | 8.07% | 49.4% | 6.44% | 40.9% | 10.1% | 14.7% | 10.9% | 11.7% | 0.75% | 10.2% | 82.4% | 94.8% | 63.3% | 91.1% | 31.9% | 67.5% | 23.7% | 72.1% | 20.9%
[O-][S+]1CCN(Cc2ccc(-c3ccc4ncnc(Nc5ccc(OCc6cccc(F)c6)c(Cl)c5)c4c3)o2)CC1 | 0.11% | 0.21% | 1.34% | 2% | 2.05% | 5.68% | 12.1% | 8.92% | 10.4% | 5.39% | 5.41% | 5.74% | 5.31% | 3.26% | 3.22% | 5.02% | 4.04% | 4.04% | 5.15% | 3.65%
Cc1ccc(O)cc1Nc1ccnc2cc(-c3ccccn3)ccc12 | 1.15% | -0.3% | -0.17% | 1.2% | 0.39% | 14.9% | 48.6% | 6.77% | 23.9% | 2.89% | 6.68% | 3.87% | 3.16% | 1.09% | -1.1% | 3.78% | 12.5% | 4.65% | 11% | 2.73%
CN1CCC(n2cnc(-c3ccc(F)cc3)c2-c2ccnc(Nc3ccccc3)n2)CC1 | 0.35% | 1.06% | 5.66% | 1.06% | 1.42% | 3.13% | 4.66% | 7.17% | 22.9% | 0.4% | 2.8% | 3.05% | 3.21% | 2.5% | 2.86% | 53.5% | 83.6% | 7.05% | 42% | 4.57%
Clc1ccc(-c2nn3ncccc3c2-c2ccnc(Nc3ccccc3)n2)cc1 | 0.51% | 3.12% | 0.33% | 0.57% | -0.73% | 3.67% | 13.6% | -1.6% | 13.9% | 1.29% | 2.57% | 0.84% | 0.18% | 2.19% | -0.46% | 5.52% | 39.6% | 3.83% | 1.87% | 0.23%
CCNC(=O)O[C@H]1CN[C@H](C#Cc2cc3ncnc(Nc4ccc(OCc5cccc(F)c5)c(Cl)c4)c3s2)C1 | -0.15% | -0.41% | -2.78% | 0.89% | 0.04% | 9.17% | 7.09% | 4.37% | 4.15% | 1.48% | 3.67% | 2.93% | -2.91% | 3.47% | -1.23% | 1.8% | 1.43% | 2.15% | 2.01% | 1.8%
